High-throughput results deposited in PubChem by National Center for Advancing Translational Sciences (NCATS).
Shown are actives, neighbours in structure and some others; about 18% of the full set was active somewhere.
TDP1 cell CPT – growth inhibition of DT40 Tdp1-/-;hTDP1 cells with camptothecin (screen for TDP1 inhibitors); actives 12% (n = 420,000); chicken DT40 Tdp1-/-;hTDP1 cells + 20 nM CPT, ATP luminescence, 48 h; Potency, µM (series often up to 46.2 µM), actives largely listed as inhibitors; note: nearly all actives have a fitted effect of over 55% in size
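Chicken DT40 Tdp1-/- cells stably complemented with human TDP1 were seeded at 400 cells/well in medium containing 20 nM camptothecin, exposed to pin-transferred compounds, and grown at 37 °C for at least 48 hr. Viability was read as ATP luminescence.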
Gal4-VP16 FLuc – Gal4-VP16 reporter inhibition counter-screen; actives 3.5% (n = 310,000); Drosophila S2 Gal4-VP16 UAS-luciferase, luminescence, 20 h; Potency, µM (doses to about 53.6 µM), most hits filed as inhibitors;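 note: Gal4-VP16 expression switched on by copper sulfate through the metallothionein promoter; nearly all actives have a fitted effect of over 50% in size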
TDP1 cell noCPT – qHTS for Inhibitors of human tyrosyl-DNA phosphodiesterase 1 (TDP1): qHTS in cells in absence of CPT | actives 15% (n = 420,000) | DT40 Tdp1-/- hTDP1 cells, no CPT, ATP luminescence, 48 h | Potency, µM (highest dose often 46.2 µM), actives largely listed as inhibitors; note: nearly all actives have a fitted effect of over 55% in size
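Chicken DT40 Tdp1-/- cells complemented with human TDP1, screened without camptothecin (DMSO vehicle only), 400 cells/well. Compounds pin-transferred, cells incubated at 37 °C for at least 48 hr. Growth read as ATP-dependent luminescence (CellTiter-Glo, 30 min at RT).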
RORgamma inh – inhibitors of mouse ROR gamma transcriptional activity; AID 2551; P51450; Drosophila S2 Gal4-RORgamma UAS-luciferase reporter, 20 h; actives 5.4% (n = 310,000); Potency, µM (highest dose often 53.6 µM), actives largely listed as inhibitors; note: nearly all actives have a fitted effect of over 60% in size
Target sequence (P51450 whole entry, looked up, the tested form may be a part): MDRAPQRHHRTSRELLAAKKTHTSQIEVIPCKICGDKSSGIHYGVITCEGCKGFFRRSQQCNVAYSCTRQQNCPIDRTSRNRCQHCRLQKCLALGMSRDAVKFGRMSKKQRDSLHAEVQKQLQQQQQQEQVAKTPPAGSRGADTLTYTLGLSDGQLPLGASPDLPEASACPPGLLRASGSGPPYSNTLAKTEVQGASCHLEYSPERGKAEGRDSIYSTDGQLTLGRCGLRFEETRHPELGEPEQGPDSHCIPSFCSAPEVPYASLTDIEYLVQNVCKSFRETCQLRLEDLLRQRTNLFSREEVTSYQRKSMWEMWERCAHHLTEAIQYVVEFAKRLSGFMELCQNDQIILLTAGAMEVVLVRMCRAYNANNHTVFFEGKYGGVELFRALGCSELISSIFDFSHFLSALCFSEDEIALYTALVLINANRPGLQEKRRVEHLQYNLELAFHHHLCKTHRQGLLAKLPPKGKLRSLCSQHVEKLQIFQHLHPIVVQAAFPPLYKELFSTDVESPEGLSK
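In this cell-based reporter format, copper sulfate (700 uM final) drives Gal4–ROR gamma fusion expression from a metallothionein promoter in Drosophila Schneider cells; compounds preincubated 1 hr, reporter read after 20 hr at ambient temperature.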
IL-1B inflam inh – inhibitors of inflammasome signaling (IL-1 beta secretion); THP-1 LPS/ATP IL-1B secretion, AlphaLISA, 16 h; stronger effect = lower value; activity change, % at 57.5 µM; actives 4.7% (n = 360,000); AID 743279; in the data active = activity change below about -50%; inconclusive = mostly about -30% to -49%
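Secreted IL-1B measured by AlphaLISA bead assay after 16 h compound exposure of THP-1 cells; compounds (final up to 57.5 uM) added 1 h before LPS (250 ng/mL) and ATP (1.25 mM) stimulation; lower signal means less secretion.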
LDHA inh – LDHA (human) enzyme inhibition; actives 0.15% (n = 480,000); AID 1347041; P00338; activity change, % (values are at about 110 or 230 µM); purified LDHA, NADH/diaphorase-resazurin fluorescence; stronger effect = lower value; in the data active = activity change below about -30%; inconclusive = mostly about -25% to -30%
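Remaining NADH was detected by diaphorase (0.133 mg/mL) converting 37 µM resazurin to fluorescent resorufin, read at 0 and 20 minutes. The preceding 5-minute room-temperature reaction used 2 nM LDHA, 0.2 mM sodium pyruvate and 0.06 mM NADH at pH 7.4.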
Numbers stand for hits; n = inactive; u = inconclusive; x = no result given. Unless noted, calls come from the whole dose curve; as a rule, active = well fitted curve in the direction sought with a large enough effect; inconclusive = small, poorly fitted or top-dose-only effect, or another doubt; inactive = no such curve, though single readings can be large; an effect the other way counts as inactive or inconclusive.

SMILES	TDP1 cell CPT	Gal4-VP16 FLuc	TDP1 cell noCPT	RORgamma inh	IL-1B inflam inh	LDHA inh
O=C(CNC(=O)c1ccc(Cl)cc1)OCn1nnc2ccccc2c1=O	u	x	n	x	n	n
O=C(Nc1cccc(Cl)c1)Nc1cccc(C(=O)O)c1	n	n	n	n	n	n
CCc1ccc(C(=O)COC(=O)Cc2ccc(-c3ccccc3)cc2)cc1	x	x	x	x	x	n
O=C(Cc1coc2cc3c(cc12)CCC3)NC1CCSc2c(F)cccc21 (stereo unspecified)	x	x	x	x	x	n
COc1ccc(CN2C(=O)C(CC(=O)NCC3CCCCC3)CC(C(=O)N(C)C)=C2C)cc1 (stereo unspecified)	u	x	u	x	n	n
CCCCOC(=O)c1ccc(NC(=O)C(=O)CC(=O)c2ccc(OC)cc2)cc1	16µM	u	16µM	n	n	n
COc1c(Cl)cnn(-c2ccc(Cl)c(Cl)c2)c1=O	n	n	n	n	-98	n
CN1CCN(C(=O)c2ccc(CNC(=O)c3cc4cc(F)ccc4[nH]3)cc2)CC1	x	x	x	x	x	n
Cc1cc(C)nc(N2CCC(C(=O)NCCc3ccc(Cl)cc3)CC2)n1	13µM	n	u	n	n	n
C(=C\c1ccccc1)/CN1CCN(C(c2cccs2)c2nnnn2Cc2ccccc2)CC1 (stereo unspecified)	u	x	21µM	x	n	n
O=C(Cn1ccc2cc(Br)ccc21)NC1CC1	x	x	x	x	x	n
Cc1ccc(-c2nnc(SCC(=O)N/N=C/c3ccccc3C(=O)O)n2-c2ccc(Cl)cc2)cc1	n	n	n	n	n	n
COc1ccc2c(c1)c1c(c(=O)n(-c3ccccc3C)c(=O)n1CC(=O)Nc1c(C)cccc1C)n2C	7.3µM	x	9.2µM	x	x	n
Cn1c(=O)c2c(nc(CN3CCN(c4ccccc4F)CC3)n2Cc2ccccc2F)n(C)c1=O	6.51µM	x	5.17µM	x	x	n
O=C(O)c1ccc(COc2cccc(Cl)c2Cl)o1	x	x	x	x	x	n
COc1ccc(C(=O)NCCCNc2nc3cc(C)cc(C)c3cc2C#N)cc1	u	x	20.6µM	x	n	n
O=C(O)c1cccc(Nc2ccncc2[N+](=O)[O-])c1	u	n	18.4µM	n	n	n
O=C(CSc1n[nH]c(-c2ccccc2F)n1)Nc1ccc2c(c1)OCCCO2	x	x	x	x	x	n
CSc1ccccc1OCc1cc(C(=O)N2CCCC2c2nonc2C)no1 (stereo unspecified)	23µM	n	21µM	n	n	n
Cc1ccc(S(=O)(=O)N2CCCC2CNC(=O)C(=O)Nc2ccccc2)cc1 (stereo unspecified)	29µM	x	u	x	u	n
S=C(c1ccc(-c2ccc(Cl)c(Cl)c2)o1)N1CCOCC1	u	n	u	n	u	n
CC1CC(Sc2ccc(C(F)(F)F)cn2)C(=O)O1 (stereo unspecified)	x	x	x	x	x	n
CCOC(=O)CCCCC(=O)c1[nH]c(=O)[nH]c1CN1CCOCC1	n	n	n	n	-74.3	n
COc1ccc(NC(=O)Cn2ncc3c2-c2ccccc2OC3)cc1Cl	u	x	14.6µM	x	x	n
CC1CCCCN1C(C)CNC(=S)NCc1ccc(F)cc1 (stereo unspecified)	x	x	x	x	x	n
CCOC(=O)c1c(C)oc2nc(C)nc(NCc3cccc(OC)c3)c12	16µM	x	u	x	x	n
O=C1CCCC(O)=C1N=Nc1c(Cl)cc(Cl)cc1Cl	u	u	u	11µM	n	n
O=C(Nc1ccccc1)C1CCCN(C(=O)c2ccc(Cl)cc2)C1 (stereo unspecified)	u	n	u	n	n	n
CCNC(=S)NNC(=O)c1cc(C)on1	n	n	n	17.8µM	n	n
Cc1cccc(N(CC(O)CON=C2c3ccccc3-c3ccccc32)S(C)(=O)=O)c1 (stereo unspecified)	u	n	u	n	u	n
